Assay outcomes (PubChem BioAssay)
S2 tox – Viability Counterscreen for Primary qHTS for Inhibitors of ATXN expression. S2 cells (HEK-293 line with an ATXN2-luciferase reporter) viability, CellTiter-Fluor protease fluorescence, 24 h. Potency, µM (top dose mostly 56.7 µM), actives largely listed as cytotoxic. hit rate 0.49% among 400,000; also: nearly all actives have a fitted effect of over 40% in size
ATXN2 expr inh – Primary qHTS for Inhibitors of ATXN expression | Potency, µM (highest dose often 57 µM), without a hit: at the highest dose activity change, negative = inhibition, usual class: inhibitors | hit rate 0.72% among 360,000 | HEK-293 ATXN2-luciferase reporter, luminescence, 24 h; also: % is scaled to controls: 0 for no effect and ±100 for the full control effect; nearly all actives have a fitted effect of over 55% in size
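qHTS (up to 57 uM final) was run with 24 h compound exposure of reporter cells at 37 °C. Each well was multiplexed: SteadyGlo luminescence measured ATXN2-luciferase expression after a fluorogenic Gly-Phe-AFC viability readout (25 uM final).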
HepG2 viability – qHTS for Inhibitors of TGF-b: Cytotox Counterscreen | AID 588856, 2011 | hit rate 0.76% among 410,000 | Potency, µM (titrated, usually from 46.1 µM), without a hit: at the top dose activity change, negative = cytotoxicity, actives largely listed as cytotoxic | HepG2 CAGA-GFP viability, ATP luminescence, 18 h
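HepG2 CAGA-GFP cells (1000/well, DMEM with 1% FBS) received compound, then TGF-beta at 500 pg/mL final, and were incubated 18 hours at 37 degrees C. Viability was read by CellTiter-Glo luminescence. Media-only wells were set as complete cell-killing and DMSO as no toxicity.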
TGFb inhibitor – qHTS for Inhibitors of TGF-b. AID 588855, 2011. hit rate 1.2% among 410,000. Potency, µM (doses to about 46.1 µM), for the others: at the highest dose activity, negative = inhibition, actives largely listed as inhibitors. HepG2 CAGA-GFP TGF-b/SMAD3 reporter, GFP fluorescence, 18 h; TGF-beta stimulated, 500 pg/mL final; also: % is scaled to controls: 0 for no effect and ±100 for the full control effect; nearly all actives have a fitted effect of over 65% in size
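HEPG2 CAGA-GFP cells (1000/well, DMEM with 1% FBS) were pre-incubated 2 h at 37 degrees C, given compound by pin tool, then stimulated with TGF-beta at 500 pg/mL final for 18 h before per-cell GFP fluorescence imaging.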
The depositor's hits bear a star; i = inactive; ? = inconclusive; · = no result given; ! = not confirmed by another sample; [ ] = dose if it differs, or a comment. This is a sample that favours compounds with a hit; in the whole collection about 2.3% have one here. Calls follow the shape of the dose curve; as a rule, active = well fitted curve in the direction sought with a large enough effect; inconclusive = small, poorly fitted or top-dose-only effect, or another doubt; inactive = no such curve, though single readings can be large; an effect the other way counts as inactive or inconclusive. Potency is read from the fitted curve at half-maximal effect.

SMILES | S2 tox | ATXN2 expr inh | HepG2 viability | TGFb inhibitor
N=c1n(Cc2ccccc2)c2ccccc2n1CC(O)COc1ccc(Cl)cc1Cl (centres undefined) | · | -16%[11.3 µM] | 11µM* | ?
CCCN(CCC)CC(O)Cn1cc(/C=C/C(=O)c2ccc(C)cc2)c2ccccc21 (centres undefined) | ? | ? | 8.9µM* | ?
COc1ccc(C(=O)/C=C/C(=O)N(Cc2ccc3c(c2)OCO3)C(C(=O)NC2CCCCC2)c2ccncc2)c(O)c1 (centres undefined) | i | -4% | 0% | ?
CCOC(=O)N1CCN(CCC(=O)c2ccc(OC)cc2)CC1 | ? | · | -100% | 11µM*
NC(Cc1ccc(F)cc1)c1csc(Nc2ccc(C(=O)c3ccccc3)cc2)n1 (centres undefined) | · | ? | 13µM* | 11µM*
Cc1ccc2nc(C3CCCCC3)c(Cc3ccccc3)n2c1 | 13µM* | ? | -63% | ?
COC(=O)[C@@H]1CCCN1Cc1ccc2c(c1)CN(Cc1cccc(Cl)c1)CCO2 | i | · | · | ·
Oc1c(Br)cc(/C=N/Nc2ccc(Cl)nn2)cc1Br | · | 11% | 5% | 4%
CCc1cc(C(=O)N2CCOc3ccc(CN4CCN(Cc5ccccn5)CC4)cc3C2)no1 | i | · | · | ·
C[n+]1ccnc2cc(Cl)ccc21 | · | · | 1.4µM* | 1.1µM*
Cc1cccc(-c2nc(CSCC(=O)NCCc3ccc(Cl)cc3)c(C)o2)c1 | · | · | -66% | 13µM*
CC(O)(c1cccc(F)c1)c1nc(-c2cccc(F)c2)cs1 (centres undefined) | i | -2% | -50% | 7.9µM*
COc1cc(-c2csc(N3CCOCC3)n2)cc(OC)c1OC | i | 7% | 12% | 22%
Cn1nnnc1Sc1ncnc2scc(-c3ccccc3Cl)c12 | ? | 20µM* | 3% | ?
CCCCc1ccc(NC(=O)COc2cccc3c(=O)n(C)ccc23)cc1 | ? | ? | -51% | 8.9µM*
c1ccc2cnccc2c1 | · | · | 6% | -1%
CCCCc1c(-c2ccccc2OC)ncn1Cc1ccc(-c2ccccc2)cc1 | · | 25µM* | · | ·
CC(=O)c1ccc(C2CC34CNS(=O)(=O)C3CC2O4)cc1 (centres undefined) | · | · | -29% | -16%
COc1cc(-c2nc3cnccn3c2Nc2ccc(C(C)C)cc2)ccc1O | ? | ? | 11µM*! | 11µM*
CO[C@H]1C=CO[C@@]2(C)Oc3c(C)c(O)c4c(O)c(c(C=NN5CCN(C)CC5)c(O)c4c3C2=O)NC(=O)C(C)=CC=C[C@H](C)[C@H](O)[C@@H](C)[C@@H](O)[C@@H](C)[C@H](OC(C)=O)[C@@H]1C | 28µM* | 19% | -15% | -26%
COc1ccccc1Nc1nn2c(=O)c3ccc(C(=O)NCCCOC(C)C)cc3nc2s1 | i | -23% | -40% | ?
O=C(Cc1ccc(S(=O)(=O)N2CCOCC2)s1)Nc1cc(C(F)(F)F)cc(C(F)(F)F)c1 | ? | ? | -83% | 18µM*
Cc1nc2cc(-c3ccccc3)sc2c(=O)n1N | i | 0.89µM* | 7.1µM* | -13%
O=C(c1oc2ccccc2c1CSCc1ccccc1)N1CCN(c2ncccn2)CC1 | i | ? | -42% | 16µM*
COC(=O)COc1ccc(S(=O)(=O)Nc2ccc(C(N)=O)cc2)cc1C | i | -2% | -94% | 16µM*
SMILES | S2 tox | ATXN2 expr inh | HepG2 viability | TGFb inhibitor
Cc1ccc(NC(=O)c2nc[nH]c2C(=O)N2CCN(C(=O)OC(C)(C)C)CC2)cc1 | i | -5% | -2% | 5%
COCc1c(C(=O)N2CCCC(C)C2)cnn1-c1nccc(-c2cc(C)sc2C)n1 (centres undefined) | i | · | · | ·
COc1ccc([C@@H]2CC(=O)c3c(O)cc(O)cc3O2)cc1O | i | 61% | 18% | 1%
CCOc1cc(-c2ccc3c(c2)OCO3)cc(=[O+]CC)c2c(C)oc(C)c12 | · | · | 1% | -7%
COc1cccc(CCN2CCC(CNS(=O)(=O)c3cc(-c4cc(C)no4)ccc3C)CC2)c1 | ? | · | -110% | 16µM*
CC[C@H](CC[C@@H](C)[C@H]1CC[C@H]2[C@@H]3CC=C4C[C@@H](O)CC[C@]4(C)[C@@H]3CC[C@]12C)C(C)C | · | -9% | · | ·
O=C(C[N+]12CN3CN(CN(C3)C1)C2)c1ccc(I)cc1 | · | · | -38% | -25%
C(=C\c1c[nH]c2ccccc12)/c1nccc2ccccc12 | · | · | 11µM* | ?
COc1ccc(-c2cc(C(=O)NCc3ccco3)c3ccccc3n2)cc1OC | i | -12% | 0.5µM* | 17%
CC(C)c1c(C(=O)NCC(C)(C)N2CCOCC2)cnn1-c1nccc(-c2ccccc2F)n1 | i | · | · | ·
O=C(CO)N1CCC(c2[nH]nc(-c3ccc(Cl)cc3)c2-c2ccncn2)CC1 | · | -14% | · | ·
CC(=O)N(Cc1ccc(F)cc1)c1cccc(C)c1C | i | · | -3% | -5%
CCCCOC(=O)CCCCCCCCC(=O)OCCCC | i | 10% | · | ·
COc1cc(=O)n2c(c1C(=O)N(C)Cc1nccs1)CCN(Cc1cc(C)cc(C)c1)CC2 | i | · | · | ·
Cc1ccc(NC(=O)c2sc(Cl)nc2C)c(C)c1 | i | -1% | 44% | 3%
NNc1ncnc2scc(-c3ccc(Cl)cc3)c12 | i | 16µM* | -30% | -39%
CCn1nc(-c2ccc(C)cc2)nc2c(=O)n(C)c(=O)nc1-2 | · | · | 0.71µM* | 0.5µM*
CN(C)c1ccc(/C=C/c2ccnc3ccccc23)c(N)c1 | · | · | -36% | ?
COc1ccc(OC)c(-c2cc(Cl)c3c(c2)CC(CNC(=O)/C=C/c2ccccn2)O3)c1 (centres undefined) | i | · | · | ·
c1nc2nc(Nc3ccc(N4CCOCC4)cc3)nc(NC3CCCCC3)c2[nH]1 | · | 24µM* | · | ·
CCOc1ccc(NCc2cccn2-c2nnc(N3CCC(C(=O)NCCOC)CC3)s2)cc1 | · | · | -4% | ·
O=C1C(Cl)=C(N2CCN(c3ccccc3[N+](=O)[O-])CC2)C(=O)c2ccccc21 | ? | -9% | -109% | 11µM*
CC(C)N(C(=O)[C@H]1CC(CC(=O)NCCCN(C)C)C(=O)N2CCc3c([nH]c4ccccc34)[C@]12C)C(C)C (some centres undefined) | i | 13% | 5% | 4%
COc1ccc(C[C@H]2CN3C(=NC[C@@H]3Cc3ccccc3)N2CCNC(=O)c2ccc(C)c(Br)c2)cc1 | · | 22µM* | 13µM* | ?
COc1ccc(F)cc1-c1cc(NC=O)c2ncc(-c3cccc(C(F)(F)F)c3)n2c1 | ? | -34% | 13µM* | ?
O=C(CNC(=O)C1CCCCC1)OCc1ccccc1 | · | · | 3% | 3%
OC[C@H]1O[C@@H](n2cnc3c(Nc4ccccc4)ncnc32)[C@H](O)[C@@H]1O | i | 37% | -10% | -6%
COc1ccc(N/N=C/c2c(C(=O)O)ccc3ccccc23)cc1 | ? | · | -28% | 2.2µM*
N[C@H]1CN(c2c(F)cc3c(=O)c(C(=O)O)cn(C4C[C@@H]4F)c3c2Cl)CC12CC2 (some centres undefined) | i | -1% | · | ·
Cc1sc2ncnc(SCC(=O)N3c4ccccc4Sc4ccc(Cl)cc43)c2c1C | i | -8% | 0% | -7%
